Among all 200,000 compounds or so, about 780 (0.39%) were called active. This is one part of a sample in which actives are shown more often than they occur. Rule as the data show it: active = TR-FRET ratio above about 2000; inactive = the rest.

This assay is described as follows: TR-FRET signal artefacts, primary screen, artefact control for PPARgamma SRC-2 agonist project, biochemical (AID 1049). The note with it: TR-FRET artefact counter-screen; at 8 µM; stronger effect = higher value.
Regarding `CCCOc1ccc(NC(=O)C2OC3OC(C)(C)OC3C3OC(C)(C)OC23)cc1` (stereo not drawn), the TR-FRET ratio is 1480 (inactive).

Consider `CN(C)C(CNC(=O)c1cccc(C#N)c1)c1ccco1` (stereo not drawn), for which the TR-FRET ratio is 1390 (inactive).

For `NC(=O)CSc1oc(-c2cccs2)nc1S(=O)(=O)c1ccccc1`, the TR-FRET ratio is 2010 (active).

As to `O=C(/C=C/Nc1ccccc1OC(F)(F)F)C(F)(F)F`, the TR-FRET ratio is 1490 (inactive).

`C=CCNC(=O)CSc1nc2sc(C)c(C)c2c(=O)[nH]1`: the TR-FRET ratio was 1430 (inactive).

For the compound `Cc1cc2ccccc2n1CCNC(=O)COc1ccc2ccccc2c1`, the TR-FRET ratio was 3050 (active).

In the case of `COc1ccc(C2C(C#N)=C(N)N(c3ncn[nH]3)C3=C2C(=O)CCC3)cc1` (stereo not drawn), the TR-FRET ratio is 1620 (inactive).

Take `COc1ccc(NC(=O)c2sc(N3CCOCC3)nc2-c2ccccc2)c(OC)c1`: the TR-FRET ratio is 1580 (inactive).

Consider `Cc1ccc(-c2csc(SCC(=O)Nc3cc(C)on3)n2)cc1`, for which the TR-FRET ratio is 1440 (inactive).

With `COc1ccc(C(=O)NC2CCN(C(=S)NCCc3ccccc3)CC2)cc1`, the TR-FRET ratio is 1560 (inactive).

Turning to `Cc1nc2ccccc2cc1OCc1ccc(F)cc1`, the TR-FRET ratio is 1730 (inactive).

Consider `COc1ccc(C2/C(=C(/O)c3ccccc3)C(=O)C(=O)N2c2ncccn2)cc1OC` (stereo not drawn), for which the TR-FRET ratio was 1610 (inactive).

For `CCOc1ccc(N2C(=O)Nc3ccccc3C2(O)C(=O)NCc2ccco2)cc1` (stereo not drawn), the TR-FRET ratio was 1700 (inactive).

Take `CCOc1ncccc1C(=O)OCC(=O)NC1CC1`: the TR-FRET ratio is 1600 (inactive).

Turning to `CC(Sc1nnnn1C)C(=O)NC(=O)NC1CCCCC1` (stereo not drawn), the TR-FRET ratio is 1580 (inactive).

Take `COC(=O)c1cc2n(n1)CCCNC2=O`: the TR-FRET ratio was 1460 (inactive).

Take `Cc1ccc(S(=O)(=O)NC(C(=O)N2CCOCCOCCOCCOCC2)c2ccccc2)cc1` (stereo not drawn): the TR-FRET ratio was 1360 (inactive).

As for `CCn1cc(C(=O)Nc2cc(C)ccc2C)c(=O)c2ccc(C)nc21`, the TR-FRET ratio is 1650 (inactive).

As to `C/C(=N\OCC(=O)Nc1ccc(Br)cc1)c1cccs1`, the TR-FRET ratio is 1350 (inactive).

As for `Cc1ccc(CN2CCN(Cc3ccc(OCCO)cc3)CC2CCO)o1` (stereo not drawn), the TR-FRET ratio was 1600 (inactive).

`Cc1ccc(N2C(=O)C(NC(=O)c3c(F)cccc3F)(C(F)(F)F)C3=C2CC(C)(C)CC3=O)cc1` (stereo not drawn): the TR-FRET ratio is 1460 (inactive).

Turning to `Cc1cc(OCCN2CCCC2)cc(C(C)C)c1`, the TR-FRET ratio is 1530 (inactive).

Consider `O=c1[nH]cnc2c1c(-c1ccccc1)cn2-c1ccc(F)cc1`, for which the TR-FRET ratio is 1650 (inactive).

For the compound `COc1ccc2c(Cl)c(-c3nnco3)sc2c1`, the TR-FRET ratio was 2130 (active).

Take `c1ccc(COc2nsnc2N2CCOCC2)cc1`: the TR-FRET ratio was 1720 (inactive).

Take `CCc1ccc(CN(C)Cc2nc(Cc3ccccc3)no2)nc1`: the TR-FRET ratio is 1650 (inactive).

`Cc1ccc(S(=O)(=O)N2CCOCC2)cc1NC(=O)CSc1nnc(N)s1`: the TR-FRET ratio is 1520 (inactive).

Turning to `CCC1CO/C(=C(\C(=C(Cl)Cl)N2CCOCC2)[N+](=O)[O-])N1` (stereo not drawn), the TR-FRET ratio is 1690 (inactive).

As to `COc1ccccc1C1/C(=C(/O)c2ccc(OC(C)C)cc2)C(=O)C(=O)N1c1cc(C)on1` (stereo not drawn), the TR-FRET ratio is 1930 (inactive).

On to `COc1cc2c(cc1OC)C(Nc1ccc(S(N)(=O)=O)cc1)=NC(C)(C)C2`, for which the TR-FRET ratio is 2460 (active).

For `Cc1cccc2cc(CN(Cc3cccs3)C(c3nnnn3C3CCCC3)C(C)C)c(=O)[nH]c12` (stereo not drawn), the TR-FRET ratio was 1580 (inactive).

Turning to `CCN(CC)C(=O)C(=O)Nc1cccc(Br)c1`, the TR-FRET ratio was 1590 (inactive).

In the case of `CSc1ncccc1C(=O)OCc1ccc(Br)cc1`, the TR-FRET ratio was 1680 (inactive).

In the case of `CC(=O)Oc1ccc2c(C)c(CC(C)O)c(=O)oc2c1` (stereo not drawn), the TR-FRET ratio was 1440 (inactive).

As to `Cc1n[nH]c(=S)n1/N=C/c1ccc(Br)o1`, the TR-FRET ratio is 1670 (inactive).

For the compound `CN(C)C(=O)c1ccc2c(c1)C1C3CCC(C3)C1C(c1ccccc1)N2` (stereo not drawn), the TR-FRET ratio was 1630 (inactive).

For the compound `Cc1cccc(OCc2ccc(C(=O)Nc3ccc(F)cc3)cc2)c1`, the TR-FRET ratio is 1560 (inactive).

With `COc1ccc(/C(O)=C2/C(=O)C(=O)N(c3nc(C)c(C)s3)C2c2ccco2)cc1` (stereo not drawn), the TR-FRET ratio was 2180 (active).

On to `Cc1cc(OCC(=O)NC2CCN(C)CC2)ccc1[N+](=O)[O-]`, for which the TR-FRET ratio was 1540 (inactive).

Take `O=C(NCc1ccco1)c1cc(-c2cccnc2)nc2ccc(Cl)cc12`: the TR-FRET ratio was 1650 (inactive).

In the case of `COc1ccc(-c2csc(Cc3nc(O)cs3)n2)cc1`, the TR-FRET ratio is 1650 (inactive).

Take `Cn1c(-c2sc3cc(C(F)(F)F)cnc3c2-c2ccccc2)n[nH]c1=S`: the TR-FRET ratio is 2810 (active).

As for `COc1cc(OC)cc(C(=O)Nc2ccc(S(=O)(=O)Nc3cc(C)on3)cc2)c1`, the TR-FRET ratio was 1400 (inactive).

`CCn1c(=O)cc(SCC(=O)NCCC2=CCCCC2)c2ccccc21`: the TR-FRET ratio was 1870 (inactive).

For the compound `CCC1CCCCN1C(=S)Nc1ccc(C(C)=O)cc1` (stereo not drawn), the TR-FRET ratio is 1340 (inactive).

For the compound `Cc1ccc(-c2nc(-c3cccnc3)sc2CC(=O)Nc2ccc(C)c(Cl)c2)cc1`, the TR-FRET ratio was 2240 (active).

As for `Cc1cc(OCCCN2CCN(Cc3ccccc3)CC2)ccc1[N+](=O)[O-]`, the TR-FRET ratio is 2000 (active).

In the case of `CN1CCN(/N=C/c2ccc(C#N)cc2)CC1`, the TR-FRET ratio was 1460 (inactive).

For the compound `O=C1NC(c2ccccc2)=NC1(Nc1ccccn1)C(F)(F)F` (stereo not drawn), the TR-FRET ratio was 1690 (inactive).

Take `CCN(CC)CCCNC(=O)c1cc(-c2cccc(Cl)c2)on1`: the TR-FRET ratio was 1610 (inactive).

For the compound `CCOc1ccc(C(=O)Nc2cccc(-c3ccc4nncn4n3)c2)cc1`, the TR-FRET ratio is 1400 (inactive).

Regarding `CCN(CCn1cccn1)Cc1cn[nH]c1-c1ccc(OC)cc1F`, the TR-FRET ratio was 1510 (inactive).

Regarding `CCN(CC)S(=O)(=O)c1cccc(-c2n[nH]c(=S)n2/N=C/c2ccc(C(=O)OC)cc2)c1`, the TR-FRET ratio was 1510 (inactive).

For the compound `O=C(CSc1c2c(nc3ccc(Cl)cc13)CCCC2)NCc1ccco1`, the TR-FRET ratio was 2000 (active).

With `Cc1cccc(OCc2nnc(SCC(=O)N3CCN(C(=O)c4ccco4)CC3)n2C)c1C`, the TR-FRET ratio was 1760 (inactive).

With `O=C1NC(c2cccc(Cl)c2)Nc2ccccc21` (stereo not drawn), the TR-FRET ratio is 1540 (inactive).

Take `Cc1cc(C)c(NC(=O)c2oc3ccccc3c2COc2ccccc2)c(C)c1`: the TR-FRET ratio was 1540 (inactive).

Take `O=C(Nc1ccc2oc(-c3ccccc3F)nc2c1)c1ccco1`: the TR-FRET ratio was 1310 (inactive).

In the case of `COc1ccc(CSc2nc(N3CCOCC3)c3c(c2C#N)CC(C)(C)OC3)cc1`, the TR-FRET ratio is 1500 (inactive).

`CCOC(=O)C1CCN(C(=O)CSc2cc(=O)n(C)c3ccccc23)CC1`: the TR-FRET ratio was 2840 (active).

In the case of `CCOc1ccc(N2CC(C(=O)NCCN3C(=O)S/C(=C\c4cccnc4)C3=O)CC2=O)cc1` (stereo not drawn), the TR-FRET ratio was 1470 (inactive).

Turning to `Cc1ccc(-n2[nH]c(C)c(/C=N/N3C(=O)c4cccc5cccc(c45)C3=O)c2=O)cc1`, the TR-FRET ratio is 1510 (inactive).

Turning to `Fc1ccc(COc2cccc(-c3n[nH]c(=S)o3)c2)cc1`, the TR-FRET ratio is 2890 (active).

For the compound `COC(=O)c1ccc(-c2noc(CN(Cc3ccccn3)CC3CCCO3)n2)cc1` (stereo not drawn), the TR-FRET ratio is 1700 (inactive).

Take `Cc1cc(C)c(NC(=O)CS(=O)CC(=O)Nc2cccnc2)c(C)c1` (stereo not drawn): the TR-FRET ratio is 1340 (inactive).

As to `CN(Cc1cccc2ncccc12)C(=O)CC1C(=O)NCCN1Cc1ccc(F)cc1` (stereo not drawn), the TR-FRET ratio was 1420 (inactive).

Take `O=C(O)CC/C(=N\NC(=O)c1ccc(F)cc1)c1ccc(Br)cc1`: the TR-FRET ratio was 1580 (inactive).

In the case of `Cc1ccc(-c2cc(C(=O)NCc3cn(C)nc3C)c3cc(Br)ccc3n2)cc1`, the TR-FRET ratio is 2980 (active).

Regarding `Cc1cc(=O)n2[nH]c(-c3sccc3-n3c(C)ccc3C)cc2n1`, the TR-FRET ratio is 1620 (inactive).

With `Cc1ccccc1-c1n[nH]c(=S)n1C`, the TR-FRET ratio was 1570 (inactive).

Turning to `COc1ccc(NC(=O)CN2C(=O)CSC2=O)cc1`, the TR-FRET ratio is 1580 (inactive).

Regarding `O=C(CSc1cccc2cccnc12)N/N=C/c1cccnc1`, the TR-FRET ratio is 2120 (active).

Regarding `Nc1nnc(SCC(=O)Nc2ccc3nc(SCC(=O)Nc4ccccc4)sc3c2)s1`, the TR-FRET ratio was 1750 (inactive).

As for `COc1cc(C2C(C(=O)c3ccc(C)o3)=C(O)C(=O)N2CCc2ccccc2)ccc1O` (stereo not drawn), the TR-FRET ratio was 1530 (inactive).

For the compound `O=C(c1ccccc1Cl)N(Cc1ccccc1F)N1C(=O)CCCC1=O`, the TR-FRET ratio was 1650 (inactive).

Consider `CC(=O)N1c2ccccc2N(Cc2ccc([N+](=O)[O-])cc2)C(=O)C1(C)C`, for which the TR-FRET ratio is 1510 (inactive).

As to `Cc1cc(=O)[nH]c(SCC(=O)N2c3ccccc3CC2C)n1` (stereo not drawn), the TR-FRET ratio was 1610 (inactive).

On to `Cc1nc(-c2ccccc2)sc1C(=O)/C=C/c1ccccc1`, for which the TR-FRET ratio was 1450 (inactive).

Take `Cc1ccc(-c2nc(C)sc2CC(=O)O)cc1`: the TR-FRET ratio is 1600 (inactive).

Take `Cc1cc(NC(=O)CSc2nnc(Nc3ccccc3F)s2)no1`: the TR-FRET ratio is 1500 (inactive).

Take `COc1cc(OC)cc(-c2nnc(SCC(=O)Nc3ccc(C(=O)O)cc3)s2)c1`: the TR-FRET ratio is 2010 (active).

For the compound `COCC(=O)Nc1nnc(COc2ccccc2)s1`, the TR-FRET ratio is 1270 (inactive).

Take `COc1cc(NC(=O)COC(=O)CSc2ccc3ccccc3c2)c(C)cc1[N+](=O)[O-]`: the TR-FRET ratio is 1450 (inactive).

As to `COc1cc2c(cc1OC)C(C(C)C)=NC(C)(C)C2`, the TR-FRET ratio is 1430 (inactive).

For `COc1ccc(OCC(=O)Nc2nnc(-c3ccco3)s2)cc1`, the TR-FRET ratio is 2240 (active).

`COc1ccc(/C=N/Nc2ncnc3sc4c(c23)CCCC4)cc1O`: the TR-FRET ratio is 1360 (inactive).

Regarding `COc1cccc(CN2CCNC(=O)C2CC(=O)N(C)CCc2ccccn2)c1` (stereo not drawn), the TR-FRET ratio is 1620 (inactive).

For the compound `CCOC(=O)c1sc(NC(=O)COc2ncnc3ccccc23)c(C(=O)OCC)c1C`, the TR-FRET ratio was 1580 (inactive).

For the compound `COC(=O)[C@@H]1CC[C@H](C)[C@@H](c2ccc(C)cc2)N1C(=O)c1ccc(/C=N/O[C@H](C)c2cn([C@@H]3COC[C@H]3O)nn2)cc1`, the TR-FRET ratio was 1550 (inactive).

`NC1=NC(=O)C(Cc2cccc(Cl)c2)S1` (stereo not drawn): the TR-FRET ratio is 1490 (inactive).

For `CCN(CCCNC(=O)CSc1cc(=O)n(C)c2cc(Cl)ccc12)Cc1ccccc1`, the TR-FRET ratio was 2600 (active).

Take `O=C(CSCc1ccc(Cl)cc1)N1CCCCC1`: the TR-FRET ratio is 1510 (inactive).

In the case of `Cc1cc(NC(C)C)n2c(nc3ccccc32)c1C#N`, the TR-FRET ratio is 1630 (inactive).

In the case of `CN(C)c1ccc(N/C=C/C(=O)C(F)(F)F)cc1`, the TR-FRET ratio was 2200 (active).

As to `CCOC(=O)c1sc(NC(=O)CSc2nnc(-c3ccco3)o2)c(C(=O)OCC)c1C`, the TR-FRET ratio was 1590 (inactive).

With `COc1ccc(-c2nnco2)cc1OC`, the TR-FRET ratio is 1520 (inactive).

Consider `CCN(C(=O)COC(=O)c1c(NC(C)=O)sc(C)c1C)C1CCS(=O)(=O)C1` (stereo not drawn), for which the TR-FRET ratio was 1610 (inactive).

With `CC(C(=O)N1CCOCC1)N1c2cccc3cccc(c23)S1(=O)=O` (stereo not drawn), the TR-FRET ratio is 2090 (active).

These data come from PubChem BioAssay AID1049 (The Scripps Research Institute Molecular Screening Center, 2008).
